Data reported in publication PMC11062922 (Nature Chemical Biology, 2023).
Where two headings read alike, the source gives them in different places.

Key:
[1] = tested on: FLT4; details: read-out: apparent Kd, n = 1
[2] = tested on: IRAK4; details: read-out: apparent Kd, n = 1
[3] = compound concentrations:100 nM and 1000 nM (sheet 'Lestaurtinib' of Supplementary Table 1),run:Lestaurtinib_02364_R3,Plate:MR002
[4] = compound concentrations:100 nM and 1000 nM (sheet 'Lestaurtinib' of Supplementary Table 1),run:Lestaurtinib_02381_R1,Plate:MR004
[5] = compound concentrations:100 nM and 1000 nM (sheet 'Lestaurtinib' of Supplementary Table 1),run:Lestaurtinib_02381_R2,Plate:MR004
[6] = compound concentrations:100 nM and 1000 nM (sheet 'Lestaurtinib' of Supplementary Table 1),run:Lestaurtinib_02407_R2,Plate:MR005
[7] = compound concentrations:100 nM and 1000 nM (sheet 'Lestaurtinib' of Supplementary Table 1),run:Lestaurtinib_02422_R1,Plate:MR006
[8] = compound concentrations:100 nM and 1000 nM (sheet 'Lestaurtinib' of Supplementary Table 1),run:Lestaurtinib_02437_R2,Plate:MR007
[9] = compound concentrations:100 nM and 1000 nM (sheet 'Lestaurtinib' of Supplementary Table 1),run:Lestaurtinib_02438_R1,Plate:MR008

Lestaurtinib
potency estimated from few doses [1, 3]: 199 nM
potency estimated from few doses ([1]; compound concentrations:100 nM and 1000 nM (sheet 'Lestaurtinib' of Supplementary Table 1),run:Lestaurtinib_02367_R2,Plate:MR003): 462 nM
potency estimated from few doses ([1]; compound concentrations:100 nM and 1000 nM (sheet 'Lestaurtinib' of Supplementary Table 1),run:Lestaurtinib_02367_R3,Plate:MR003): 74.5 nM
potency estimated from few doses [1, 4]: 202 nM
potency estimated from few doses [1, 5]: 158 nM
potency estimated from few doses [1, 6]: 157 nM
potency estimated from few doses [1, 7]: 289 nM
potency estimated from few doses ([1]; compound concentrations:100 nM and 1000 nM (sheet 'Lestaurtinib' of Supplementary Table 1),run:Lestaurtinib_02422_R2,Plate:MR006): 26 nM
potency estimated from few doses ([1]; compound concentrations:100 nM and 1000 nM (sheet 'Lestaurtinib' of Supplementary Table 1),run:Lestaurtinib_02437_R1,Plate:MR007): 520 nM
potency estimated from few doses [1, 8]: 1240 nM
potency estimated from few doses [1, 9]: 25.6 nM
potency estimated from few doses ([1]; compound concentrations:100 nM and 1000 nM (sheet 'Lestaurtinib' of Supplementary Table 1),run:Lestaurtinib_02443_R3,Plate:MR009): 154 nM
potency estimated from few doses ([1]; compound concentrations:100 nM and 1000 nM (sheet 'Lestaurtinib' of Supplementary Table 1),run:Lestaurtinib_02473_R1,Plate:MR010): 310 nM
potency estimated from few doses ([1]; compound concentrations:100 nM and 1000 nM (sheet 'Lestaurtinib' of Supplementary Table 1),run:Lestaurtinib_02473_R2,Plate:MR010): 316 nM
potency estimated from few doses ([1]; compound concentrations:100 nM and 1000 nM (sheet 'Lestaurtinib' of Supplementary Table 1),run:Lestaurtinib_02482_R3,Plate:MR011): 229 nM
potency estimated from few doses ([1]; compound concentrations:100 nM and 1000 nM (sheet 'Lestaurtinib' of Supplementary Table 1),run:Lestaurtinib_02487_R2,Plate:MR012): 131 nM
potency estimated from few doses ([1]; compound concentrations:100 nM and 1000 nM (sheet 'Lestaurtinib' of Supplementary Table 1),run:Lestaurtinib_02566_R1,Plate:MR014): 1590 nM
potency estimated from few doses ([1]; compound concentrations:100 nM and 1000 nM (sheet 'Lestaurtinib' of Supplementary Table 1),run:Lestaurtinib_02566_R2,Plate:MR014): 90.7 nM
potency estimated from few doses ([1]; compound concentrations:100 nM and 1000 nM (sheet 'Lestaurtinib' of Supplementary Table 1),run:Lestaurtinib_02566_R3,Plate:MR014): 77.7 nM
potency estimated from few doses ([1]; compound concentrations:100 nM and 1000 nM (sheet 'Lestaurtinib' of Supplementary Table 1),run:Lestaurtinib_02577_R2,Plate:MR016): 225 nM
potency estimated from few doses ([1]; compound concentrations:100 nM and 1000 nM (sheet 'Lestaurtinib' of Supplementary Table 1),run:Lestaurtinib_02577_R3,Plate:MR016): 160 nM
potency estimated from few doses ([1]; compound concentrations:100 nM and 1000 nM (sheet 'Lestaurtinib' of Supplementary Table 1),run:Lestaurtinib_02584_R1,Plate:MR017): 396 nM
potency estimated from few doses ([1]; compound concentrations:100 nM and 1000 nM (sheet 'Lestaurtinib' of Supplementary Table 1),run:Lestaurtinib_02584_R2,Plate:MR017): 124 nM
potency estimated from few doses ([1]; compound concentrations:100 nM and 1000 nM (sheet 'Lestaurtinib' of Supplementary Table 1),run:Lestaurtinib_02584_R3,Plate:MR017): 434 nM
potency estimated from few doses ([1]; compound concentrations:100 nM and 1000 nM (sheet 'Lestaurtinib' of Supplementary Table 1),run:Lestaurtinib_02601_R1,Plate:MR018): 286 nM
potency estimated from few doses ([1]; compound concentrations:100 nM and 1000 nM (sheet 'Lestaurtinib' of Supplementary Table 1),run:Lestaurtinib_02601_R2,Plate:MR018): 202 nM
potency estimated from few doses ([1]; compound concentrations:100 nM and 1000 nM (sheet 'Lestaurtinib' of Supplementary Table 1),run:Lestaurtinib_02601_R3,Plate:MR018): 86 nM
potency estimated from few doses ([1]; compound concentrations:100 nM and 1000 nM (sheet 'Lestaurtinib' of Supplementary Table 1),run:Lestaurtinib_02606_R3,Plate:MR019): 231 nM
potency estimated from few doses ([1]; compound concentrations:100 nM and 1000 nM (sheet 'Lestaurtinib' of Supplementary Table 1),run:Lestaurtinib_02624_R1,Plate:MR020): 358 nM
potency estimated from few doses ([1]; compound concentrations:100 nM and 1000 nM (sheet 'Lestaurtinib' of Supplementary Table 1),run:Lestaurtinib_02624_R2,Plate:MR020): 135 nM
potency estimated from few doses ([1]; compound concentrations:100 nM and 1000 nM (sheet 'Lestaurtinib' of Supplementary Table 1),run:Lestaurtinib_02624_R3,Plate:MR020): 359 nM
potency estimated from few doses ([1]; compound concentrations:100 nM and 1000 nM (sheet 'Lestaurtinib' of Supplementary Table 1),run:Lestaurtinib_02724_R2,Plate:MR021): 319 nM
potency estimated from few doses ([1]; compound concentrations:100 nM and 1000 nM (sheet 'Lestaurtinib' of Supplementary Table 1),run:Lestaurtinib_02741_R2,Plate:MR023): 701 nM
potency estimated from few doses ([1]; compound concentrations:100 nM and 1000 nM (sheet 'Lestaurtinib' of Supplementary Table 1),run:Lestaurtinib_02748_R1,Plate:MR024): 330 nM
potency estimated from few doses ([1]; compound concentrations:100 nM and 1000 nM (sheet 'Lestaurtinib' of Supplementary Table 1),run:Lestaurtinib_02748_R2,Plate:MR024): 521 nM
potency estimated from few doses ([1]; compound concentrations:100 nM and 1000 nM (sheet 'Lestaurtinib' of Supplementary Table 1),run:Lestaurtinib_02748_R3,Plate:MR024): 161 nM
potency estimated from few doses ([1]; compound concentrations:100 nM and 1000 nM (sheet 'Lestaurtinib' of Supplementary Table 1),run:Lestaurtinib_02752_R1,Plate:MR025): 310 nM
potency estimated from few doses ([1]; compound concentrations:100 nM and 1000 nM (sheet 'Lestaurtinib' of Supplementary Table 1),run:Lestaurtinib_02752_R3,Plate:MR025): 254 nM
potency estimated from few doses ([1]; compound concentrations:100 nM and 1000 nM (sheet 'Lestaurtinib' of Supplementary Table 1),run:Lestaurtinib_02765_R2,Plate:MR026): 162 nM
potency estimated from few doses ([1]; compound concentrations:100 nM and 1000 nM (sheet 'Lestaurtinib' of Supplementary Table 1),run:Lestaurtinib_02765_R3,Plate:MR026): 400 nM
potency estimated from few doses ([1]; compound concentrations:100 nM and 1000 nM (sheet 'Lestaurtinib' of Supplementary Table 1),run:Lestaurtinib_02766_R1,Plate:MR027): 350 nM
potency estimated from few doses ([1]; compound concentrations:100 nM and 1000 nM (sheet 'Lestaurtinib' of Supplementary Table 1),run:Lestaurtinib_02766_R3,Plate:MR027): 237 nM
potency estimated from few doses ([1]; compound concentrations:100 nM and 1000 nM (sheet 'Lestaurtinib' of Supplementary Table 1),run:Lestaurtinib_02768_R1,Plate:MR028): 180 nM
potency estimated from few doses ([1]; compound concentrations:100 nM and 1000 nM (sheet 'Lestaurtinib' of Supplementary Table 1),run:Lestaurtinib_02768_R2,Plate:MR028): 389 nM
potency estimated from few doses ([1]; compound concentrations:100 nM and 1000 nM (sheet 'Lestaurtinib' of Supplementary Table 1),run:Lestaurtinib_02768_R3,Plate:MR028): 493 nM
potency estimated from few doses ([1]; compound concentrations:100 nM and 1000 nM (sheet 'Lestaurtinib' of Supplementary Table 1),run:Lestaurtinib_02795_R1,Plate:MR022): 391 nM
potency estimated from few doses ([1]; compound concentrations:100 nM and 1000 nM (sheet 'Lestaurtinib' of Supplementary Table 1),run:Lestaurtinib_02795_R2,Plate:MR022): 229 nM
potency estimated from few doses ([1]; compound concentrations:100 nM and 1000 nM (sheet 'Lestaurtinib' of Supplementary Table 1),run:Lestaurtinib_02795_R3,Plate:MR022): 297 nM
potency estimated from few doses ([1]; compound concentrations:100 nM and 1000 nM (sheet 'Lestaurtinib' of Supplementary Table 1),run:Lestaurtinib_02802_R1,Plate:MR029): 183 nM
potency estimated from few doses ([1]; compound concentrations:100 nM and 1000 nM (sheet 'Lestaurtinib' of Supplementary Table 1),run:Lestaurtinib_02896_R1,Plate:MR030): 159 nM
potency estimated from few doses ([1]; compound concentrations:100 nM and 1000 nM (sheet 'Lestaurtinib' of Supplementary Table 1),run:Lestaurtinib_02896_R2,Plate:MR030): 151 nM
potency estimated from few doses ([1]; compound concentrations:100 nM and 1000 nM (sheet 'Lestaurtinib' of Supplementary Table 1),run:Lestaurtinib_02896_R3,Plate:MR030): 372 nM
potency estimated from few doses ([1]; compound concentrations:100 nM and 1000 nM (sheet 'Lestaurtinib' of Supplementary Table 1),run:Lestaurtinib_03172_R3,Plate:MR031): 131 nM
potency estimated from few doses ([1]; compound concentrations:100 nM and 1000 nM (sheet 'Lestaurtinib' of Supplementary Table 1),run:Lestaurtinib_03252_R1,Plate:MR032): 229 nM
potency estimated from few doses ([1]; compound concentrations:100 nM and 1000 nM (sheet 'Lestaurtinib' of Supplementary Table 1),run:Lestaurtinib_03252_R2,Plate:MR032): 76.2 nM
potency estimated from few doses ([1]; compound concentrations:100 nM and 1000 nM (sheet 'Lestaurtinib' of Supplementary Table 1),run:Lestaurtinib_03260_R1,Plate:MR033): 162 nM
potency estimated from few doses ([1]; compound concentrations:100 nM and 1000 nM (sheet 'Lestaurtinib' of Supplementary Table 1),run:Lestaurtinib_03260_R3,Plate:MR033): 388 nM
potency estimated from few doses ([2]; compound concentrations:100 nM and 1000 nM (sheet 'Lestaurtinib' of Supplementary Table 1),run:Lestaurtinib_02339_R2,Plate:MR001): 146 nM
potency estimated from few doses ([2]; compound concentrations:100 nM and 1000 nM (sheet 'Lestaurtinib' of Supplementary Table 1),run:Lestaurtinib_02339_R3,Plate:MR001): 62 nM
potency estimated from few doses ([2]; compound concentrations:100 nM and 1000 nM (sheet 'Lestaurtinib' of Supplementary Table 1),run:Lestaurtinib_02364_R1,Plate:MR002): 77.8 nM
potency estimated from few doses [2, 3]: 95 nM
potency estimated from few doses [2, 4]: 93.9 nM
potency estimated from few doses [2, 5]: 76.7 nM
potency estimated from few doses ([2]; compound concentrations:100 nM and 1000 nM (sheet 'Lestaurtinib' of Supplementary Table 1),run:Lestaurtinib_02381_R3,Plate:MR004): 65.8 nM
potency estimated from few doses ([2]; compound concentrations:100 nM and 1000 nM (sheet 'Lestaurtinib' of Supplementary Table 1),run:Lestaurtinib_02407_R1,Plate:MR005): 69.8 nM
potency estimated from few doses [2, 6]: 55.3 nM
potency estimated from few doses ([2]; compound concentrations:100 nM and 1000 nM (sheet 'Lestaurtinib' of Supplementary Table 1),run:Lestaurtinib_02407_R3,Plate:MR005): 85.3 nM
potency estimated from few doses [2, 7]: 136 nM
potency estimated from few doses ([2]; compound concentrations:100 nM and 1000 nM (sheet 'Lestaurtinib' of Supplementary Table 1),run:Lestaurtinib_02422_R3,Plate:MR006): 131 nM
potency estimated from few doses [2, 8]: 140 nM
potency estimated from few doses [2, 9]: 79.9 nM
potency estimated from few doses ([2]; compound concentrations:100 nM and 1000 nM (sheet 'Lestaurtinib' of Supplementary Table 1),run:Lestaurtinib_02443_R1,Plate:MR009): 113 nM
